Shown are actives, neighbours in structure and some others; about 19% of the full set was active somewhere.
TDP1 cell CPT – growth inhibition of DT40 Tdp1-/-;hTDP1 cells with camptothecin (screen for TDP1 inhibitors); 420,000 compounds, 12% hits; Potency, µM (titrated, usually from 46.2 µM), for the others: top-dose activity change, negative = growth inhibition, usual class: inhibitors; chicken DT40 Tdp1-/-;hTDP1 cells + 20 nM CPT, ATP luminescence, 48 h; note: nearly all actives have a fitted effect of over 55% in size
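Chicken DT40 Tdp1-/- cells stably complemented with human TDP1 were seeded at 400 cells/well in medium containing 20 nM camptothecin, exposed to pin-transferred compounds, and grown at 37 °C for at least 48 hr. Viability was read as ATP luminescence.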
VP16 counter – inhibits Gal4-VP16 luciferase reporter, ROR gamma counter-screen; Drosophila S2 Gal4-VP16 UAS-luciferase, luminescence, 20 h; Potency, µM (series often up to 53.6 µM), inactives show at the highest dose activity, negative = inhibition, usual class: inhibitors; 310,000 compounds, 3.5% hits;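 note: Gal4-VP16 expression switched on by copper sulfate through the metallothionein promoter; nearly all actives have a fitted effect of over 50% in size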
RORg inh – ROR gamma (mouse) transcription inhibition; Potency, µM (highest dose often 53.6 µM), for inactives: at the highest dose activity change, negative = inhibition, actives largely listed as inhibitors; AID 2551; 310,000 compounds, 5.4% hits; Drosophila S2 Gal4-RORgamma UAS-luciferase reporter, 20 h; note: nearly all actives have a fitted effect of over 60% in size
Target sequence (P51450 whole entry, looked up, the tested form may be a part): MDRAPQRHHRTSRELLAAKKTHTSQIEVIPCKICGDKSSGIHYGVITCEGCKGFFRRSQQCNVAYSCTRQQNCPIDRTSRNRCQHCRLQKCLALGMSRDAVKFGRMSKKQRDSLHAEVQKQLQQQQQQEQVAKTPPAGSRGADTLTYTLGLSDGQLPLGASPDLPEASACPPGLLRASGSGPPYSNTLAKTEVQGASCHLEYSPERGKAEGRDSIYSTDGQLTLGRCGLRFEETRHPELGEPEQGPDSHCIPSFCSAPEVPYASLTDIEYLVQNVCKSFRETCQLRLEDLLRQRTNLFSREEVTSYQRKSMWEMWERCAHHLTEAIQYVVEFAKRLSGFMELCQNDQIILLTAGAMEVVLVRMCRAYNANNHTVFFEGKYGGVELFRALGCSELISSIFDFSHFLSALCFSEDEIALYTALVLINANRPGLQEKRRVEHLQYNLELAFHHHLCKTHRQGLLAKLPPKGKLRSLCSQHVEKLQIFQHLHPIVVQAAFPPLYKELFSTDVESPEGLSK
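Luciferase reporter read in Schneider cells carrying Gal4-RORγ (mouse) and UAS-Photinus luciferase; cells given compound 1 h before 700 uM copper sulfate induction, then incubated 20 h at ambient temperature.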
DT40 TDP1 no CPT – qHTS for Inhibitors of human tyrosyl-DNA phosphodiesterase 1 (TDP1): qHTS in cells in absence of CPT; DT40 Tdp1-/- hTDP1 cells, no CPT, ATP luminescence, 48 h; Potency, µM (top dose mostly 46.2 µM), inactives show at the highest dose activity change, negative = growth inhibition, most hits filed as inhibitors; 420,000 compounds, 15% hits; AID 686978, 2013; note: nearly all actives have a fitted effect of over 55% in size
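Readout: luminescence from CellTiter-Glo after 30 min in the dark at RT. Cells: DT40 Tdp1-/- with stable hTDP1, 400/well. Exposure: compounds alone, ≥48 hr, 37 °C.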
TDP1 block – TDP1 (human) enzyme inhibition | Q9NUW8 | Potency, µM (doses to about 130 µM), without a hit: top-dose activity change, negative = inhibition, hits mostly inhibitors | 350,000 compounds, 0.28% hits | recombinant TDP1, AlphaScreen DNA substrate cleavage; note: nearly all actives have a fitted effect of over 40% in size
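Here, a 5' biotin and 3' phosphotyrosine-FITC DNA oligonucleotide reports Tdp1 activity: intact substrate bridges AlphaScreen beads, while cleavage leaves a 3' phosphate and drops signal. All incubations at room temperature.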
Starred values were filed as active, the others as inactive; ? = inconclusive; . = no result shown; ! = a repeat was not active; [ ] = dose if it differs, or a comment. Calls come from the whole dose curve; as a rule, active = well fitted curve in the direction sought with a large enough effect; inconclusive = small, poorly fitted or top-dose-only effect, or another doubt; inactive = no such curve, though single readings can be large; an effect the other way counts as inactive or inconclusive. % is set by controls: 0 for no effect and ±100 for the full control effect; potency is the fitted concentration of half-maximal effect.

SMILES	TDP1 cell CPT	VP16 counter	RORg inh	DT40 TDP1 no CPT	TDP1 block
CC1CCN(C(=S)NCCc2ccccc2)CC1	-18%	?	?	?	-1%
CC(C)c1ccc(Nc2ncnc3onc(-c4ccc(F)cc4)c23)cc1	18µM*	.	.	?	-11%
CC(C)(C)c1ccc(C(=O)OCCNC(=O)c2c(Cl)nc3ccccn23)cc1	?	9%	?	?	-2%
COC(=O)c1c(NC(=O)CCCOc2cccc(C)c2)sc2c1C(C(=O)OC)CC2 (stereo not given)	16µM*	.	.	15µM*	-6%[12.3 µM]
COc1ccc(NC(=S)Nc2ccc(OCc3ccccc3)cc2)c(OC)c1	21µM*	7.1µM*	7.1µM*	26µM*	1%
COc1cc(C#Cc2c(-c3cncn3C)n(C)c3ccc(Br)cc23)cc(OC)c1	?	.	.	18µM*	4%
CCCS(=O)(=O)NC(=O)C1(C)CCCN(C(=O)c2cccc(OC(F)(F)F)c2)C1 (stereo not given)	-7%	.	.	-6%	.
CCOc1ccc(Sc2cc(C(=O)NCc3ccc(C)cc3)c3ccccc3n2)cc1	-24%	.	.	-22%	3%
CCC(C)NC(=O)C1CCN(C(=O)COc2ccc3c4c(c(=O)oc3c2C)CCCC4)CC1 (stereo not given)	-28%	5%	-6%	-8%	0%
Cc1ccc(S(=O)(=O)N(C)C)cc1-n1c(SCC(=O)N(C)C)nc2ccccc2c1=O	-3%	5%	37%	-28%	0%
O=C(Nc1ccc(Br)cc1)c1cc([N+](=O)[O-])cc([N+](=O)[O-])c1	4.6µM*	?	-2%[1.91 µM]	?	.
COc1ccc(C(CC(=O)O)n2cnnn2)cc1 (stereo not given)	7%	-8%	-1%	-7%	3%
COc1ccc(C(=O)Nc2ccccc2C(=O)Nc2cccc(C)n2)cc1	-26%	0%	1%	-18%	.
Oc1ccc(C[C@H]2CNC(=S)N2CC2CCCN2C[C@H](Cc2ccc(O)cc2)N2C[C@H](Cc3ccccc3)N(CCc3ccccc3)C2=S)cc1 (stereo not given in full)	?	.	.	21µM*	.
CC1CCc2sc(C(=O)OCC(=O)NCc3ccc(F)cc3)cc2C1 (stereo not given)	21µM*	?	-40%	15µM*	5%
CC1(C)CC(=O)C2=C(C1)OC(N)=C(C#N)C2c1cn(-c2ccccc2)nc1-c1ccc(F)cc1 (stereo not given)	15µM*	?	?	?	4%
COc1ccc(C(=O)Nc2cccc(NC(=O)c3ccc(OC)c(OC)c3)n2)cc1OC	8.2µM*	-1%	?	7.3µM*	.
Cc1cc(-c2csc(NC(=O)c3ccc(=O)n(C)n3)n2)c(C)n1CC1CCCO1 (stereo not given)	-24%	0%	-13%	-14%	50µM*
CC(=O)Nc1cccc(-c2ccnc3c2CC(C)(C(=O)NCCN(C)C)O3)c1 (stereo not given)	1%	.	.	-3%	.
COc1ccc(C2=C(C)C(N3CCN(c4ccc(OC)cc4)CC3)=NS2(=O)=O)cc1	-4%	.	.	-6%	0%
CC1=C(c2ccc(C)c(C)c2)S(=O)(=O)N=C1N1CCC(C(=O)NCc2ccccc2C)CC1	-6%	.	.	-21%	1%
O=C(NC1CCN(S(=O)(=O)c2cccc(F)c2)CC1)c1cccc(F)c1	-21%	-10%	-7%	5%	.
COC(=O)c1ccc(NC(=S)NCCc2ccc(OC)cc2)cc1	?	?	7.9µM*	3.7µM*	8%
CCn1cc(C(=O)NC2CCCc3c2cnn3-c2cccc(C)c2C)cn1 (stereo not given)	.	1.3µM*	-7%	.	0%
COc1cc(C(=S)N2CCN(C(c3ccccc3)c3ccccc3)CC2)cc(OC)c1O	15µM*	-22%	?	8.2µM*	.
SMILES	TDP1 cell CPT	VP16 counter	RORg inh	DT40 TDP1 no CPT	TDP1 block
CCOc1ccc(OCC)c(NC(=O)C2CCCN(S(=O)(=O)c3ccc(C)cc3)C2)c1 (stereo not given)	26µM*	-9%	45%	16µM*	2%
CCN(CC)c1nc2ccccc2nc1C(=O)Nc1cc(OC)c(OC)c(OC)c1	16µM*	.	.	13µM*	6%
O=C(O/N=C1/CCSc2ccccc21)c1ccc(F)cc1	-27%	3%	26%	-7%	0%
CN(CCc1ccccn1)S(=O)(=O)c1ccc(F)cc1	-10%	-12%	21%	-21%	0%
CN(Cc1ccccc1)C(=O)CSc1nc2ccsc2c(=O)n1-c1ccc(F)cc1	?	.	.	21µM*	-3%
O=C(N/N=C\c1cccc([N+](=O)[O-])c1O)C1COc2ccccc2O1 (stereo not given)	5.2µM*	2µM*	1.8µM*	5.2µM*	13%
Cc1nc2ncnn2c(C)c1CCC(=O)N1CCc2ccccc21	-13%	-5%	-5%	-27%	5%
S=c1[nH]nc(Cc2noc3ccccc23)n1-c1ccc(Cl)cc1	6%	-8%	?	-19%	3%
Cc1cc(C(=O)Nc2sc3c(c2C#N)CCC3)no1	?	?	?	?	-4%
CN(C)c1ccc(NC(=O)Nc2cccc(Cl)c2)cc1	-15%	-12%	?	?	10%
CC(C)(C)c1cc(C(=O)NNS(=O)(=O)c2ccccc2)n[nH]1	?	-6%	32%	?	5%
CCCn1c(C)nc2c(NCCN3CCCCC3)nc(C)nc21	.	-4%	-1%	.	4%
CN(Cc1ccccc1)c1ccc(N2C(=O)CCCC2=O)cc1[N+](=O)[O-]	-12%	-7%	?	?	2%
CCCn1c(C)cs/c1=N\C(=S)Nc1ccccc1	?	5.6µM*	4µM*	?	5%
COc1ccc(-c2cc(C(=O)N3CCN(c4cccc(C)c4C)CC3)c3ccccc3n2)cc1OC	?	.	.	13µM*	-6%[0.505 µM]
O=C1C=C(NCCc2ccccc2)C2(CCCCC2)O1	4%	3%	1%	-1%	-3%
CNC(=S)NCc1ccc(OC)cc1	-13%	0%	0%	-1%	-2%
COc1ccc(CNC(=O)c2nc(SCc3ccc(C)cc3)ncc2Cl)cc1	-10%	.	.	?	2%
Cc1ccc(Nc2nc(N)c3ccccc3n2)cc1Cl	15µM*	-24%	17%[1.91 µM]	?	.
Cc1cc(C(=O)NC2CCCc3c2cnn3-c2ccc(C(C)(C)C)cc2)nn1C (stereo not given)	8.2µM*	11µM*	?	16µM*	4%
O=C(C[C@H]1C/C=C\C[C@H](Cc2ccc(F)cc2)C(=O)O[C@@H](c2ccccc2)CNC1=O)N[C@H](CO)Cc1ccccc1	?	.	.	10µM*	0%
COc1ccc(CCNc2ncnc3nc[nH]c23)cc1	2.8µM*	.	.	6.3µM*	1%
COCCN1C(=O)C(=O)/C(=C(/O)c2ccc(S(=O)(=O)N3CCCCC3)cc2)C1c1ccc(O)c(OC)c1 (stereo not given)	-3%	-8%	-8%	3%	2%

Compound activity as filed in PubChem.
